Assay results as given in PubChem BioAssay (NCI).
Values joined by “and” are separate entries in the source; they are usually repeats but may differ in a detail not shown here. Identical values can stand only once. The panel holds about 79,000 compounds, 15% with a hit somewhere; the sample as a whole holds those more often. Some structures have more than one record in an assay (separate samples or runs), and their calls can disagree. Active and inactive are the calls of the source. Cut-off read from the data, not from the text of the source: active = growth inhibition above about 70%; inactive = the rest.

Key:
[1] = NCI Yeast Anticancer Drug Screen. Data for the rad52 strain (AID 147);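 note: 0% = growth of vehicle-treated control cultures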; conditions: S. cerevisiae rad52 mutant growth inhibition, stronger effect = higher value
How it was run: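 Growth of repair-deficient yeast cells was compared between compound-treated and vehicle-treated cultures to give percent inhibition.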

[2] = NCI Yeast Anticancer Drug Screen. Data for the wt1 strain (AID 149);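 note: 0% = growth of vehicle-treated wt1 cultures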; conditions: S. cerevisiae wt1 strain (SPY 50644) growth inhibition, stronger effect = higher value
How it was run: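 wt1 yeast, compound-treated; % growth inhibition vs vehicle control.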

[3] = NCI Yeast Anticancer Drug Screen. Data for the mgt1 strain (AID 153); conditions: S. cerevisiae mgt1 mutant growth inhibition, stronger effect = higher value
How it was run: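 Compounds were applied to mgt1 mutant yeast, and growth was then compared against vehicle-treated control cultures to give percent inhibition.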

[4] = NCI Yeast Anticancer Drug Screen. Data for the rad50 strain (AID 155);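 note: 0% = growth of vehicle-only cultures of the same strain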; conditions: S. cerevisiae rad50 strain growth inhibition, stronger effect = higher value
How it was run: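 Genetically altered yeast (DNA repair pathway); compound treatment; growth inhibition vs vehicle ctrl.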

[5] = NCI Yeast Anticancer Drug Screen. Data for the mec2-1 strain (AID 157); conditions: S. cerevisiae mec2-1 strain, stronger effect = higher value
How it was run: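 Compounds were applied to mec2-1 yeast cells. Their growth was then compared with that of vehicle-treated cultures to give growth inhibition.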

[6] = NCI Yeast Anticancer Drug Screen. Data for the rad14 strain (AID 159);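 note: 0% = growth of vehicle-treated control cultures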; conditions: S. cerevisiae rad14 strain growth inhibition, stronger effect = higher value
How it was run: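 Test compounds were applied to a repair-deficient yeast strain. Its growth was then compared with that of cultures given vehicle alone, and inhibition was expressed relative to those controls.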

[7] = NCI Yeast Anticancer Drug Screen. Data for the sgs1 mgt1 strain (AID 161);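 note: 0% = growth of cultures given vehicle only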; conditions: S. cerevisiae sgs1 mgt1 strain, stronger effect = higher value
How it was run: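 Percent growth inhibition was derived by comparing compound-exposed mutant yeast with vehicle-exposed cultures. The strain carries alterations in DNA damage repair.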

[8] = NCI Yeast Anticancer Drug Screen. Data for the CLN2oe strain (AID 163);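 note: 0% = growth of vehicle-only control cultures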; conditions: S. cerevisiae CLN2oe strain, stronger effect = higher value
How it was run: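 Cells of an engineered yeast line with disturbed cell-cycle regulation are treated with compound. Inhibition of growth is then calculated relative to the vehicle-treated reference.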

[9] = NCI Yeast Anticancer Drug Screen. Data for the cln2 rad14 strain (AID 165);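 note: 0% = growth equal to vehicle treated cultures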; conditions: S. cerevisiae cln2 rad14 strain, stronger effect = higher value
How it was run: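 Strain: cln2 rad14 yeast, altered in cell cycle control and DNA damage repair. Read-out: growth inhibition vs vehicle.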

[10] = NCI Yeast Anticancer Drug Screen. Data for the bub3 strain (AID 167); conditions: S. cerevisiae bub3 mutant strain, stronger effect = higher value
How it was run: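 Yeast carrying a defined mutation is treated with each compound, and growth is compared with that of vehicle-exposed cells to give inhibition.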

[11] = NCI Yeast Anticancer Drug Screen. Data for the wt2 strain (AID 169);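 note: 0% = growth of vehicle-treated yeast cultures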; conditions: S. cerevisiae wt2 strain growth inhibition, stronger effect = higher value
How it was run: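 Growth of compound-treated yeast is measured and expressed as inhibition relative to vehicle-only controls.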

[12] = NCI Yeast Anticancer Drug Screen. Data for the mlh1 strain (AID 171);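 note: 0% = growth of vehicle-treated control cultures of the same strain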; conditions: S. cerevisiae mlh1 strain growth inhibition, stronger effect = higher value
How it was run: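 Test agents were incubated with yeast bearing a defined DNA damage repair or cell cycle control alteration; values are growth inhibition normalised to vehicle-treated cultures.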

[13] = NCI Yeast Anticancer Drug Screen. Data for the sgs1 strain (AID 173);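 note: 0% = growth of vehicle-only control cultures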; conditions: S. cerevisiae sgs1 mutant, stronger effect = higher value
How it was run: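 Strain with an altered DNA repair or cell cycle pathway exposed to compound. Growth then measured. Value = inhibition versus vehicle control.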

[14] = NCI Yeast Anticancer Drug Screen. Data for the mlh1 rad18 strain (AID 175); conditions: S. cerevisiae mlh1 rad18 strain growth inhibition, stronger effect = higher value
How it was run: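 A repair-deficient yeast strain is exposed to test compound, and growth is scored relative to vehicle-treated controls.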

[15] = NCI Yeast Anticancer Drug Screen. Data for the rad50EPP+ strain (AID 151);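 note: 0% = growth of vehicle-treated control cultures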; conditions: S. cerevisiae rad50 mutant strain, stronger effect = higher value
How it was run: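 Measured: growth inhibition of rad50EPP+ yeast. Reference: vehicle-treated controls. Screen uses strains with defined genetic alterations in DNA damage repair or cell cycle control.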

[16] = NCI Yeast Anticancer Drug Screen. Data for the rad18 strain (AID 177); conditions: S. cerevisiae rad18 mutant growth inhibition, stronger effect = higher value
How it was run: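 DNA-repair-defective yeast; compound treatment; growth inhibition scored against vehicle.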

[17] = at 5.0 µM (retest, dose inferred, filed as 0.5)
[18] = at 50.0 µM (retest, dose inferred, filed as 5.0)

Measured: growth inhibition

C=C1C(=O)OC2CC1C(OC(C)=O)C/C(C)=C/CC/C(C)=C\CCC2(C)O (stereo not drawn)
24% (inactive) and 85% (active): [4]; [17]
active: [1]; at 100.0 µM 88% | [2]; at 100.0 µM 85% | [3]; at 100.0 µM 80% | [4]; at 50.0 µM 81.5% and 88.8% | [4]; at 100.0 µM 86% | [5]; [18] 79% and 99% | [5]; at 50.0 µM 81.7% and 91.2% | [5]; at 100.0 µM 89% | [6]; at 100.0 µM 87% | [7]; at 50.0 µM 71.2% and 87.9% | [8]; at 100.0 µM 85% | [9]; at 50.0 µM 78.8% and 89.3% | [10]; [18] 85% and 99% | [10]; at 50.0 µM 84.5% and 90.7% | [10]; at 100.0 µM 85% | [11]; at 100.0 µM 93% | [12]; at 100.0 µM 89% | [13]; at 100.0 µM 90% | [14]; [18] 97% | [14]; at 50.0 µM 85.5% and 86.8%
60% (inactive) and 95% (active): [14]; [17]
18% (inactive) and 82% (active): [5]; [17]
67% (inactive) and 99% (active): [7]; [18]
24% (inactive) and 99% (active): [7]; [17]
51% (inactive) and 97% (active): [9]; [18]
inactive: [1]; at 1.2 µM -5% | [1]; at 3.7 µM 1% | [1]; at 11.0 µM 15% | [1]; at 33.0 µM 33% | [2]; at 1.2 µM 3% | [2]; at 3.7 µM 11% | [2]; at 11.0 µM 13% | [2]; at 33.0 µM 30% | [3]; at 1.2 µM -14% | [3]; at 3.7 µM 3% | [3]; at 11.0 µM 13% | [3]; at 33.0 µM 28% | [4]; at 1.2 µM -3% | [4]; at 3.7 µM 9% | [4]; at 11.0 µM 17% | [4]; at 33.0 µM 40% | [5]; at 1.2 µM 11% | [5]; at 3.7 µM 17% | [5]; at 11.0 µM 23% | [5]; at 33.0 µM 37% | [6]; at 1.2 µM 5% | [6]; at 3.7 µM 17% | [6]; at 11.0 µM 31% | [6]; at 33.0 µM 44% | [8]; at 1.2 µM -17% | [8]; at 3.7 µM 9% | [8]; at 11.0 µM 20% | [8]; at 33.0 µM 13% | [9]; [17] 6% and 31% | [10]; at 1.2 µM 6% | [10]; at 3.7 µM -8% | [10]; at 11.0 µM 4% | [10]; at 33.0 µM 24% | [11]; at 1.2 µM -2% | [11]; at 3.7 µM -4% | [11]; at 11.0 µM 12% | [11]; at 33.0 µM 17% | [12]; at 1.2 µM -5% | [12]; at 3.7 µM 19% | [12]; at 11.0 µM 28% | [12]; at 33.0 µM 51% | [13]; at 1.2 µM 13% | [13]; at 3.7 µM 27% | [13]; at 11.0 µM 40% | [13]; at 33.0 µM 55%
36% (inactive) and 90% (active): [10]; [17]
63% (inactive) and 98% (active): [4]; [18]

Cc1cc2c3ccccc3c3ccccc3c2nn1
active: [1]; at 33.0 µM 74% | [1]; at 100.0 µM 80% | [4]; at 11.0 µM 72% | [4]; at 33.0 µM 83% | [4]; [18] 77% | [4]; at 50.0 µM 94.7% | [4]; at 100.0 µM 79%
inactive: [1]; at 1.2 µM 2% | [1]; at 3.7 µM 21% | [1]; at 11.0 µM 60% | [2]; at 1.2 µM -7% | [2]; at 3.7 µM -6% | [2]; at 11.0 µM -8% | [2]; at 33.0 µM -8% | [2]; at 100.0 µM -5% | [15]; at 1.2 µM 13% | [15]; at 3.7 µM 38% | [15]; at 11.0 µM 56% | [15]; at 33.0 µM 60% | [15]; at 100.0 µM 52% | [4]; at 1.2 µM 5% | [4]; at 3.7 µM 25% | [4]; [17] 2% | [6]; at 1.2 µM 3% | [6]; at 3.7 µM 8% | [6]; at 11.0 µM 15% | [6]; at 33.0 µM 15% | [6]; at 100.0 µM 15% | [7]; [17] -61% | [7]; [18] -15% | [7]; at 50.0 µM 36.5% | [8]; at 1.2 µM -3% | [8]; at 3.7 µM -3% | [8]; at 11.0 µM 1% | [8]; at 33.0 µM 1% | [8]; at 100.0 µM 0% | [9]; [17] -59% | [9]; [18] -24% | [9]; at 50.0 µM 27.5% | [10]; at 1.2 µM -9% | [10]; at 3.7 µM -1% | [10]; [17] -64% | [10]; at 11.0 µM 7% | [10]; at 33.0 µM 9% | [10]; [18] -31% | [10]; at 50.0 µM 29.1% | [10]; at 100.0 µM 11% | [11]; at 1.2 µM -4% | [11]; at 3.7 µM -3% | [11]; at 11.0 µM -3% | [11]; at 33.0 µM -3% | [11]; at 100.0 µM -6% | [12]; at 1.2 µM 5% | [12]; at 3.7 µM -6% | [12]; at 11.0 µM 0% | [12]; at 33.0 µM 1% | [12]; at 100.0 µM -3% | [13]; at 1.2 µM -3% | [13]; at 3.7 µM -6% | [13]; at 11.0 µM 0% | [13]; at 33.0 µM 12% | [13]; at 100.0 µM 11% | [14]; [17] -88% | [14]; [18] -13% | [14]; at 50.0 µM 60.4% | [16]; at 1.2 µM -2% | [16]; at 3.7 µM 2% | [16]; at 11.0 µM 10% | [16]; at 33.0 µM 12% | [16]; at 100.0 µM 10%
